These results are taken from PubChem BioAssay (NCATS).

Values without a mark were called inactive. How the calls were made is not given here.
Potency means the concentration at half of the fitted maximal effect.

In this assay the test system is HIV-1 nucleocapsid protein NCp7 (binding to TG oligonucleotide). Kind of assay: HIV Nucleocapsid (AID 346).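 Further: potency is for inhibitors that block NC binding and lower polarization.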 Conditions: HIV-1 NC / fluorescein-TGTGTGTG probe, fluorescence polarization. The procedure, abridged: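 Fluorescence polarization binding of 100 nM HIV-1 NC to 10 nM fluorescein-labelled TG4xF oligonucleotide. Buffer was Hepes pH 7.5 with 250mM NaCl, 1uM ZnCl2, TCEP and 2-mercaptoethanol. Compounds were incubated 1 hr at room temperature before the read.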
(In fluorescence polarisation assays a small probe gives low polarisation when free and higher when bound to something large.)
Take `COc1ccc(-c2nc3cnc(N(C)C)nc3n(Cc3cccs3)c2=O)cc1`: the Potency was greater than 20 µM.
With `CC(C)CN1CCC2(CC1)CCN(S(=O)(=O)c1ccccc1)CC2`, the Potency was greater than 20 µM.
For `Cc1nc2cnc(N3CCN(C)CC3)nc2n(C[C@H]2CCCO2)c1=O`, the Potency is greater than 20 µM.
For `Cc1cnc(CNc2cc(-c3cccc(NS(C)(=O)=O)c3)ncn2)cn1`, the Potency was greater than 20 µM.
`COC(=O)N1CCC2(CC1)CN(c1ccc(-c3ccccc3)cc1)C2`: the Potency is greater than 20 µM.
On to `CCNc1ncc2nc(-c3ccc(Cl)cc3)c(=O)n(C[C@H]3CCCO3)c2n1`, for which the Potency was greater than 4 µM.
Under `COc1ccc(Oc2ncc3nc(-c4ccc(F)cc4)c(=O)n(C4CC4)c3n2)cc1` stands greater than 20 µM; under `CN(Cc1ccco1)c1ncncc1-c1ccccc1C(F)(F)F`, greater than 20 µM; under `Cc1ccccc1-c1nc(-n2ccnc2)c2ccccc2n1`, greater than 20 µM.
As to `COc1cccc(Cn2c(=O)c(-c3cccs3)nc3cnc(Nc4cccc(OC)c4)nc32)c1`, the Potency was greater than 20 µM.
Take `Cc1noc(C)c1C(=O)N1CCC[C@@]2(CCN(c3ncccn3)C2)C1`: the Potency was greater than 20 µM.
For the molecule `CC(=O)NCCNc1nc(-c2ccccc2C(F)(F)F)nc2ccccc12`, the Potency is greater than 20 µM.
Turning to `Cc1nc2cnc(N3CCN(C)CC3)nc2n(-c2ccccc2)c1=O`, the Potency was greater than 20 µM.
Take `O=C(Nc1ccccc1)N1CCCC2(CCN(C(=O)c3cccc(F)c3)CC2)C1`: the Potency was greater than 20 µM.
Regarding `CC(=O)N1CCC2(CC1)CN(C(=O)Nc1cccc(C#N)c1)C2`, the Potency is greater than 20 µM.
